Results taken from PubChem BioAssay (EPA / NIEHS).
The source made the active and inactive calls. How the source made its calls: active means hit-call score of the fitted dose curve at least 0.9, where 1 is the maximum; inactive means score below 0.9.

Key:
[1] = BSK_3C_SRB: Viability Assessment in the BioMAP Diversity Plus: 3C Assay (AID 2283023); conditions: primary human endothelial cells (HUVEC);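 further: fitted both ways against DMSO so a hit may be signal rise or drop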
In short: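 Overt cytotoxicity is gauged in parallel confluent HUVEC cultures by SRB total-protein staining at the time of biomarker measurement, 24 h after dosing. Gain or loss of signal is fitted versus DMSO.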

[2] = read-out: Matrix Metallopeptidase 1 (MMP1), MMP1 (gene 4312); experiment: BSK_BE3C_MMP1: BioMAP Diversity Plus: BE3C Assay for Matrix Metallopeptidase 1 (MMP1) Biomarker Activity (AID 2283024); conditions: primary human bronchial epithelial cells; actives raise or lower the signal
In short: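 ELISA read-out of MMP1 in human lung bronchial epithelial primary cultures, 24 h post-dose; bidirectional curve fit vs DMSO baseline, gain or loss of signal scored.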

[3] = BSK_3C_Vis: BioMAP Diversity Plus: 3C Assay for Morphology Visualization (AID 2283025); conditions: primary human endothelial cells (HUVEC);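 further: fitted both ways so gain or loss versus DMSO counts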;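 on AC50: light microscopy image of cell morphology used as background control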
In short: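 HUVEC, 3C system; light microscopy of morphology at 24 h post-dose. Bidirectional fit vs DMSO baseline. Secondary readout, background-control function.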

[4] = read-out: Pselectin, SELP (gene 6403); experiment: BSK_4H_Pselectin: BioMAP Diversity Plus: 4H Assay for Pselectin Biomarker Activity (AID 2283026); conditions: primary human endothelial cells (HUVEC); actives raise or lower the signal
In short: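 HUVEC, 24 h chemical exposure; P-selectin read by ELISA. Bidirectional curve fit vs DMSO baseline; gain or loss of signal scored.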

[5] = BSK_4H_SRB: Viability Assessment in the BioMAP Diversity Plus: 4H Assay (AID 2283027); conditions: primary human endothelial cells (HUVEC);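 further: cells exposed to compound for 24 h before staining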;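 on AC50: curves fitted both ways versus DMSO so AC50 may be loss or gain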
In short: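 Cytotoxicity readout: sulforhodamine B (0.1%) staining of total protein after 10% TCA fixation, measured at 560 nm in human umbilical vein endothelium at 24 h. DMSO set the baseline; fitting was bidirectional.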

[6] = read-out: Thrombomodulin, THBD (gene 7056); experiment: BSK_3C_Thrombomodulin: BioMAP Diversity Plus: 3C Assay for Thrombomodulin Biomarker Activity (AID 2283029); conditions: primary human endothelial cells (HUVEC); actives raise or lower the signal
In short: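 HUVEC, 3C conditions; compound 24 h; thrombomodulin by ELISA; bidirectional curve fit vs DMSO baseline; parallel SRB total-protein staining for cytotoxicity.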

[7] = read-out: Urokinase-type plasminogen activator receptor (uPAR), PLAUR (gene 5329); experiment: BSK_4H_uPAR: BioMAP Diversity Plus: 4H Assay for Urokinase-type plasminogen activator receptor (uPAR) Biomarker Activity (AID 2283030); conditions: primary human endothelial cells (HUVEC); actives raise or lower the signal
In short: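 Endpoint derived via bidirectional curve fitting against DMSO baseline; readout was ELISA detection of uPAR on umbilical vein endothelial cells at 24 h post-treatment, with SRB-stained parallel cultures assessing cytotoxicity.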

[8] = read-out: Vascular endothelial growth factor receptor 2 (Homo sapiens) (UniProt P35968); experiment: BSK_4H_VEGFRII: BioMAP Diversity Plus: 4H Assay for Vascular endothelial growth factor receptor 2 (VEGFR2) Biomarker Activity (AID 2283031); conditions: primary human endothelial cells (HUVEC); actives raise or lower the signal;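 on AC50: cell-surface VEGFR2 protein level quantified by ELISA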
In short: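 In this multiplexed HUVEC system, biomarker ELISA was performed after 24 h chemical exposure. Parallel SRB staining (TCA fixation, 560 nm) tracked cytotoxicity; DMSO served as baseline.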

[9] = read-out: Human Leukocyte Antigen - DR isotype (HLADR), HLA-DRA (gene 3122); experiment: BSK_BE3C_HLADR: BioMAP Diversity Plus: BE3C Assay for Human Leukocyte Antigen - DR isotype (HLADR) Biomarker Activity (AID 2283032); conditions: primary human bronchial epithelial cells; actives raise or lower the signal
In short: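 Primary human bronchial epithelial cells (BE3C); 24 h chemical exposure; HLA-DR by ELISA; bidirectional curve fit vs DMSO baseline.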

[10] = read-out: Vascular cell adhesion molecule 1 (VCAM1), VCAM1 (gene 7412); experiment: BSK_4H_VCAM1: BioMAP Diversity Plus: 4H Assay for Vascular cell adhesion molecule 1 (VCAM1) Biomarker Activity (AID 2283033); conditions: primary human endothelial cells (HUVEC); actives raise or lower the signal
In short: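 HUVEC, 24 h post-dose; VCAM-1 by ELISA. Bidirectional curve fit vs DMSO baseline. Parallel SRB total-protein stain (0.1% SRB after 10% TCA fixation, 560 nm) for cytotoxicity.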

[11] = read-out: Interferon-gamma inducible Protein 10 (IP10), CXCL10 (gene 3627); experiment: BSK_BE3C_IP10: BioMAP Diversity Plus: BE3C Assay for Interferon-gamma inducible Protein 10 (IP10) Biomarker Activity (AID 2283034); conditions: primary human bronchial epithelial cells; actives raise or lower the signal
In short: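 ELISA readout of IP-10 in BE3C system: primary human bronchial epithelial cells, 24 h post-dosing; bidirectional curve fit vs DMSO baseline.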

[12] = read-out: Monokine induced gamma interferon (MIG), CXCL9 (gene 4283); experiment: BSK_BE3C_MIG: BioMAP Diversity Plus: BE3C Assay for Monokine induced gamma interferon (MIG) Biomarker Activity (AID 2283035); conditions: primary human bronchial epithelial cells; actives raise or lower the signal
In short: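 hu bronchial epithelial 1° cells, 24 h cpd; MIG by ELISA; bidirectional fit, DMSO = baseline.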

[13] = read-out: Transforming growth factor beta 1 (TGFb1), TGFB1 (gene 7040); experiment: BSK_BE3C_TGFb1: BioMAP Diversity Plus: BE3C Assay for Transforming growth factor beta 1 (TGFb1) Biomarker Activity (AID 2283036); conditions: primary human bronchial epithelial cells; actives raise or lower the signal
In short: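 Read-out: ELISA for TGF-b1 in primary human bronchial epithelial cultures, 24 h post-dose. Bidirectional curve fitting vs DMSO control; gain or loss of signal both scored.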

[14] = read-out: Plasminogen activator inhibitor-1 (PAI1), SERPINE1 (gene 5054); experiment: BSK_BE3C_PAI1: BioMAP Diversity Plus: BE3C Assay for Plasminogen activator inhibitor-1 (PAI1) Biomarker Activity (AID 2283037); conditions: primary human bronchial epithelial cells; actives raise or lower the signal
In short: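 ELISA read-out of PAI-1 from human bronchial epithelial primary cells, 24 h post-dosing; bidirectional curve fit vs DMSO baseline, gain or loss of signal scored.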

[15] = read-out: urokinase plasminogen activator (uPA), PLAU (gene 5328); experiment: BSK_BE3C_uPA: BioMAP Diversity Plus: BE3C Assay for urokinase plasminogen activator (uPA) Biomarker Activity (AID 2283038); conditions: primary human bronchial epithelial cells; actives raise or lower the signal
In short: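 Using confluent primary human lung bronchial epithelial cultures, we dosed chemicals, waited 24 h, then ran a uPA ELISA, fitting bidirectionally against DMSO.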

[16] = read-out: Interleukin-6 (IL6), IL6 (gene 3569); experiment: BSK_CASM3C_IL6: BioMAP Diversity Plus: CASM3C Assay for Interleukin-6 (IL6) Biomarker Activity for (AID 2283040); conditions: primary human coronary artery smooth muscle cells; actives raise or lower the signal
[17] = read-out: Tissue plasminogen activator (tPA), PLAT (gene 5327); experiment: BSK_BE3C_tPA: BioMAP Diversity Plus: BE3C Assay for Tissue plasminogen activator (tPA) Biomarker Activity (AID 2283041); conditions: primary human bronchial epithelial cells; actives raise or lower the signal
In short: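 ELISA read-out of tPA on human primary bronchial epithelial cells, 24 h post-dosing; bidirectional fit vs DMSO negative control/baseline.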

[18] = read-out: Interleukin-8 (IL8), CXCL8 (gene 3576); experiment: BSK_CASM3C_IL8: BioMAP Diversity Plus: CASM3C Assay for Interleukin-8 (IL8) Biomarker Activity (AID 2283042); conditions: primary human coronary artery smooth muscle cells; actives raise or lower the signal;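 further: IL-8 protein level quantified by ELISA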
[19] = read-out: Urokinase-type plasminogen activator receptor (uPAR), PLAUR (gene 5329); experiment: BSK_BE3C_uPAR: BioMAP Diversity Plus: BE3C Assay for Urokinase-type plasminogen activator receptor (uPAR) Biomarker Activity (AID 2283039); conditions: primary human bronchial epithelial cells; actives raise or lower the signal
In short: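 ELISA readout of uPAR on human lung primary bronchial epithelial cells, 24 h post-dosing. Bidirectional curve fit relative to DMSO vehicle baseline; gain or loss of signal both scored.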

[20] = BSK_BE3C_SRB: Viability Assessment in the BioMAP Diversity Plus: BE3C Assay (AID 2283028); conditions: primary human bronchial epithelial cells;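 further: measured 24 h after chemical dosing; fitted both ways so AC50 may mark signal gain or loss versus DMSO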
In short: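 SRB total-protein staining (0.1%, after TCA fixation) of chemically dosed human bronchial epithelial primary cells at 24 h; DMSO serves as the negative control for bidirectional curve fitting.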

Measured: AC50

NC(=O)NO
not listed: [19] | [20]
inactive: all other assays above

CC1=CC(=O)CC(C)(C)C1
not listed: [7] | [19] | [20]
inactive: all other assays above

CCN(C(=O)c1cc(C)cc(OC[C@H](C)Nc2ccncc2)c1)C(C)C
not listed: [19] | [20]
inactive: all other assays above

O=C1CCC(N2C(=O)c3ccccc3C2=O)C(=O)N1 (centres undefined)
not listed: [7] | [20]
inactive: all other assays above

O=C1OC(=O)C2C3C=CC(C3)C12 (centres undefined)
not listed: [7] | [20]
inactive: all other assays above

O=c1[nH]c2ccc(S(=O)CCN3CCC(Cc4ccc(F)cc4)CC3)cc2o1 (centres undefined)
active: [5] 3.97 µM | [10] 15.3 µM
not listed: [7] | [19] | [20]
inactive: all other assays above

Cc1ccc(N)cc1O
not listed: [7] | [20]
inactive: all other assays above

Fc1ccccc1[C@@H](F)COC1CCC(Nc2ncnc3[nH]ncc23)CC1 (some centres undefined)
active: [1] 27.6 µM | [3] 39 µM | [4] 29.2 µM | [5] 30 µM
not listed: [7] | [20]
inactive: all other assays above

CC(=O)OCCC(C)C
not listed: [7] | [20]
inactive: all other assays above

CC(C)CCCCCCOC(=O)c1ccc(C(=O)OCCCCCCC(C)C)c(C(=O)OCCCCCCC(C)C)c1
not listed: [7] | [20]
inactive: all other assays above

O=C(CCCCCCCCc1cccnc1)N1CCC(C=C(c2ccccc2)c2ccccc2)CC1
inactive: [6] | [16]
active: [1] 8.88 µM | [3] 10.9 µM | [4] 6.41 µM | [5] 13.1 µM | [20] 34.2 µM | [7] 11.2 µM | [8] 8 µM | [9] 17.6 µM | [10] 12.7 µM | [11] 24.5 µM | [12] 27.9 µM | [13] 23.7 µM | [14] 19.3 µM | [15] 24.7 µM | [17] 19.5 µM | [18] 38.3 µM

Nc1nc2ncc(CNc3ccc(C(=O)N[C@@H](CCC(=O)O)C(=O)O)cc3)nc2c(=O)[nH]1
not listed: [7] | [19] | [20]
inactive: all other assays above

O=C(O)CC(O)C(=O)O (centres undefined)
not listed: [19] | [20]
inactive: all other assays above

On1ccccc1=S
active: [1] 29.7 µM | [2] 10.9 µM | [3] 38.4 µM | [4] 11.8 µM | [5] 14.8 µM | [6] 5.96 µM | [7] 19.8 µM | [9] 3.31 µM | [10] 14.8 µM | [11] 3.8 µM | [12] 5.25 µM | [13] 5.47 µM | [14] 3.45 µM | [15] 5.4 µM | [19] 9.61 µM | [16] 32.2 µM | [17] 3.55 µM
inactive: [18]
